# The source made the active and inactive calls.
# Experiments:
# [1] = binders of probe aFSTL3 on microarray, primary screen, stem cell growth factor project, biochemical, small-molecule microarray, fluorescence 635/667 (AID 1064); settings: higher = more signal;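 further: measures binding of the biotinylated anti-FSTL3 antibody to printed compounds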
# [2] = binders from COS7 lysate, DM2A8 probe, primary screen, torsin A project, cell lysate, small-molecule microarray, fluorescence 635/667 (AID 1065); settings: higher = more signal, COS7 lysate expressing mutant human TOR1A
# [3] = binders of probe aFGF2 on microarray, primary screen, stem cell growth factor project, biochemical, small-molecule microarray, fluorescence 635/667 (AID 1067); settings: higher = more signal;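 further: measures binding of biotinylated aFGF2 protein to printed compounds on slides; z-score merges feature fluorescence and signal-to-noise across triplicate slides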
# [4] = binders of probe aFGF10 on microarray, primary screen, stem cell growth factor project, biochemical, small-molecule microarray, fluorescence 635/667 (AID 1071); settings: higher = more signal;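 further: score merges 667 nm spot intensity and signal to noise from triplicate slides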
# [5] = target: Neurogenic locus notch homolog protein 2 (Homo sapiens) (UniProt Q04721); assay: Notch2 binders on small-molecule microarrays, primary screen, biochemical, small-molecule microarray, 635 nm fluorescence, stem cell growth factors (AID 1073); settings: Notch2 binding, higher = more signal
# Sequence of Neurogenic locus notch homolog protein 2 (Homo sapiens) (Q04721 whole entry, looked up, canonical isoform): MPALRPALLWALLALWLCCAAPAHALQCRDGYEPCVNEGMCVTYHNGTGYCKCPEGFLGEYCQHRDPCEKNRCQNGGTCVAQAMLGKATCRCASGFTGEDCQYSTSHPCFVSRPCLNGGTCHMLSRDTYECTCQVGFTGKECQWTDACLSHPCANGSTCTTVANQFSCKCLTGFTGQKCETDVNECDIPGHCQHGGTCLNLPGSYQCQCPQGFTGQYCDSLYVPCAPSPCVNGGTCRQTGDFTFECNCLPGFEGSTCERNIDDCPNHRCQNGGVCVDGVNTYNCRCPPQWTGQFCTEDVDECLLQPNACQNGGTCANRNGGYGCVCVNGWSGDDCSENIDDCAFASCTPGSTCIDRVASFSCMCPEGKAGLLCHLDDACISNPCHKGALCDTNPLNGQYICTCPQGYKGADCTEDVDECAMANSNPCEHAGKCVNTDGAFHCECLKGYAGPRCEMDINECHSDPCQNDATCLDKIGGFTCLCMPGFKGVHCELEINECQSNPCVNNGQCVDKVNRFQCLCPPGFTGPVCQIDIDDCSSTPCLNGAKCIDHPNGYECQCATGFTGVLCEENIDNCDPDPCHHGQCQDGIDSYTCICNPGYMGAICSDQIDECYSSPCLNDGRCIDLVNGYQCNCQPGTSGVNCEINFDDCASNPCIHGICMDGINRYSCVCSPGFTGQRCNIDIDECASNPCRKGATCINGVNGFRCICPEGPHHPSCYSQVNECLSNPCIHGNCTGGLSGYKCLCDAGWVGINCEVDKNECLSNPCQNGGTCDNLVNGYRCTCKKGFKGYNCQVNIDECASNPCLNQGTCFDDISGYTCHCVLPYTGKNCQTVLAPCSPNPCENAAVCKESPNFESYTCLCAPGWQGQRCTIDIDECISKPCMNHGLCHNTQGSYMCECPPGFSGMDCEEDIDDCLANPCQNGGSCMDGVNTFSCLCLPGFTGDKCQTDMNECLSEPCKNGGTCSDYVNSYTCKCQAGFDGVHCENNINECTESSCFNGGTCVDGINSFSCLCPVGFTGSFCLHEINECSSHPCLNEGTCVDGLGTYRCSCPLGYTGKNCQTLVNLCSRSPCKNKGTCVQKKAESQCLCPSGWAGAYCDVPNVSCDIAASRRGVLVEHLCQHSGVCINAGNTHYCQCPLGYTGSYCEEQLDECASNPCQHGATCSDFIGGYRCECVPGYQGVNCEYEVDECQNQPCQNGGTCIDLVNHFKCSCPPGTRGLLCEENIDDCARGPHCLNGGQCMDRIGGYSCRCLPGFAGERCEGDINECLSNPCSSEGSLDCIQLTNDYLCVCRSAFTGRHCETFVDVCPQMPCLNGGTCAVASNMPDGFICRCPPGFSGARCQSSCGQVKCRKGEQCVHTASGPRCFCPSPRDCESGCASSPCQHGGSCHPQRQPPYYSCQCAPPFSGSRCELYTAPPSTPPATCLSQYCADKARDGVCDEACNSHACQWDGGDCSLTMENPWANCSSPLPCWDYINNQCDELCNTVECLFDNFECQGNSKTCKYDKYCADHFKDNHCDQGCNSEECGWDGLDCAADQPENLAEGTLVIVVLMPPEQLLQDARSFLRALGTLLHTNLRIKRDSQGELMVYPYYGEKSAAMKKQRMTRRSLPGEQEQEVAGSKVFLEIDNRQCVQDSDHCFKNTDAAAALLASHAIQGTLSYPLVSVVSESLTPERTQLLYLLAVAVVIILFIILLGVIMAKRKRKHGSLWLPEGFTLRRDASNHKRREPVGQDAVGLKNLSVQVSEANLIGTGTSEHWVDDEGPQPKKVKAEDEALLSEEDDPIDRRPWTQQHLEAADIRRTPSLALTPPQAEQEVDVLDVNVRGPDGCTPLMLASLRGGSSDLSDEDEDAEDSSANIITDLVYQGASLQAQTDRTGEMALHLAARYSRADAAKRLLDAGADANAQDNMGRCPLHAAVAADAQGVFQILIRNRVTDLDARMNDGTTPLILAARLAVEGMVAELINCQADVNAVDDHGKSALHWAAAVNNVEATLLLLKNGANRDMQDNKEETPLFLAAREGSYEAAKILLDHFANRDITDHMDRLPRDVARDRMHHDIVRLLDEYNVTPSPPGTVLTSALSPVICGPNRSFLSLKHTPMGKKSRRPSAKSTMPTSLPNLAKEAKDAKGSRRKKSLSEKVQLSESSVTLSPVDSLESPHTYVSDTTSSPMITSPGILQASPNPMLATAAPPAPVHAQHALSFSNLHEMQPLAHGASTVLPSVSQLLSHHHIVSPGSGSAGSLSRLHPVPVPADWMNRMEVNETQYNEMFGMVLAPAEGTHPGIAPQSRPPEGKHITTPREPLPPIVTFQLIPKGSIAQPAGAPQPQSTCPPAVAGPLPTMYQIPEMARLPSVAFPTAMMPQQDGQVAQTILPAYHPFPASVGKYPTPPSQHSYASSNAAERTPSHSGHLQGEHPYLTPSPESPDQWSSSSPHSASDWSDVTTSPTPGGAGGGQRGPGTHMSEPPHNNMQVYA
# [6] = target: Pro-neuregulin-1, membrane-bound isoform (Homo sapiens) (UniProt Q02297); assay: NRG1 binders on small-molecule microarrays, primary screen, psychiatric disease protein project, biochemical, small-molecule microarray, fluorescence 635/667 (AID 1075); settings: NRG1 binding, 635 nm fluorescence, higher = more signal;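 further: score combines 667 nm spot fluorescence with signal to noise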
# [7] = test system: Neuregulin-1 EGF-like domain; assay: binders of neuregulin-1 EGF-like domain, primary screen, biochemical, small-molecule microarray, 635 nm fluorescence (AID 1081); settings: small-molecule microarray binding, higher = more signal;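 further: binding of the protein to compounds printed on small-molecule microarray slides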
# [8] = FRG1 promoter luciferase signal modulators, primary screen, FRG1 inhibition for FSHD, cell-based, C2C12 myotubes, firefly/Renilla luciferase, luminescence (AID 1084); settings: higher = more signal, called active from +8 up or from −8 down
# [9] = binders of probe aFST on microarray, primary screen, stem cell growth factor project, biochemical, small-molecule microarray, fluorescence 635/667 (AID 1086); settings: higher = more signal;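 further: score merges 667 nm fluorescence with signal-to-noise of each printed compound spot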
# [10] = binders of probe aHhip on microarray, primary screen, stem cell growth factor project, biochemical, small-molecule microarray, fluorescence 635/667 (AID 1087); settings: higher = more signal;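 further: score merges spot fluorescence at 667nm with spot signal to noise ratio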
# [11] = test system: PRMT1 (protein arginine N-methyltransferase 1); assay: PRMT1 binders on small-molecule microarrays, primary screen, biochemical, small-molecule microarray, 635 nm fluorescence (AID 1088); settings: small-molecule microarray binding, higher = more signal;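 further: binding of Prmt1 protein to compounds spotted on small-molecule microarray slides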
# [12] = yeast growth modulation, basal conditions, primary screen, YJM789 clinical isolate, OD600, 24 h (AID 1089);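 further: growth of clinical yeast isolate S. cerevisiae YJM 789 seeded 1000 cells per well; test concentration not given here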; settings: S. cerevisiae YJM789 growth, higher = more signal, called active from +8 up or from −8 down
# [13] = fission yeast growth modulation, primary screen, strain 972, OD600, 24 h, no modulator (AID 1090);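 further: basal condition with compound alone and no growth modifier present; test concentration not given here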; settings: S. pombe 972 growth, higher = more signal, called active from +8 up or from −8 down
# [14] = S. cerevisiae growth modulation with rapamycin, primary screen, strain BY4716, OD600, 96 h (AID 1091); settings: higher = more signal, called active from +8 up or from −8 down; further: test concentration not given here
# [15] = target: Torsin-1A-interacting protein 2 (Homo sapiens) (UniProt Q8NFQ8); assay: LULL1 binders on small-molecule microarray, primary screen, cell lysate, human LULL1 lysate, 635/667 nm fluorescence (AID 1092); settings: hLULL1 lysate binding, 635 nm fluorescence, higher = more signal;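 further: probe is lysate of COS7 cells overexpressing human LULL1; score merges per-feature 667 nm fluorescence with signal-to-noise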
# [16] = E. coli growth modulation, two-sided OD650, primary screen, E. coli filamentation project, strain DRC41, 24 h (AID 1093); settings: OD650, 24 h, higher = more signal, called active from +8 up or from −8 down;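 further: MC1000 strain lacking acrAB efflux and sulA so SOS filamentation is blocked; test concentration not given here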
# [17] = small-molecule microarray binders of probe aLefty2, primary screen, biochemical, biotinylated probe, 635/667 nm fluorescence (AID 1094); settings: higher = more signal;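 further: score merges spot fluorescence near 667 nm with spot signal-to-noise ratio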
# [18] = test system: Noggin (protein binding on small-molecule microarray); assay: Noggin binders on small-molecule microarray, primary screen, biochemical, 635/667 nm fluorescence (AID 1095); settings: 635 nm fluorescence, higher = more signal;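 further: score merges 667 nm feature fluorescence with signal to noise over triplicate slides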
# [19] = target: Neurogenic locus notch homolog protein 3 (Homo sapiens) (UniProt Q9UM47); assay: NOTCH3 binders on small-molecule microarray, primary screen, biochemical, 635/667 nm fluorescence (AID 1096); settings: NOTCH3 binding, 635 nm fluorescence, higher = more signal
# Sequence of Neurogenic locus notch homolog protein 3 (Homo sapiens) (Q9UM47 whole entry, looked up): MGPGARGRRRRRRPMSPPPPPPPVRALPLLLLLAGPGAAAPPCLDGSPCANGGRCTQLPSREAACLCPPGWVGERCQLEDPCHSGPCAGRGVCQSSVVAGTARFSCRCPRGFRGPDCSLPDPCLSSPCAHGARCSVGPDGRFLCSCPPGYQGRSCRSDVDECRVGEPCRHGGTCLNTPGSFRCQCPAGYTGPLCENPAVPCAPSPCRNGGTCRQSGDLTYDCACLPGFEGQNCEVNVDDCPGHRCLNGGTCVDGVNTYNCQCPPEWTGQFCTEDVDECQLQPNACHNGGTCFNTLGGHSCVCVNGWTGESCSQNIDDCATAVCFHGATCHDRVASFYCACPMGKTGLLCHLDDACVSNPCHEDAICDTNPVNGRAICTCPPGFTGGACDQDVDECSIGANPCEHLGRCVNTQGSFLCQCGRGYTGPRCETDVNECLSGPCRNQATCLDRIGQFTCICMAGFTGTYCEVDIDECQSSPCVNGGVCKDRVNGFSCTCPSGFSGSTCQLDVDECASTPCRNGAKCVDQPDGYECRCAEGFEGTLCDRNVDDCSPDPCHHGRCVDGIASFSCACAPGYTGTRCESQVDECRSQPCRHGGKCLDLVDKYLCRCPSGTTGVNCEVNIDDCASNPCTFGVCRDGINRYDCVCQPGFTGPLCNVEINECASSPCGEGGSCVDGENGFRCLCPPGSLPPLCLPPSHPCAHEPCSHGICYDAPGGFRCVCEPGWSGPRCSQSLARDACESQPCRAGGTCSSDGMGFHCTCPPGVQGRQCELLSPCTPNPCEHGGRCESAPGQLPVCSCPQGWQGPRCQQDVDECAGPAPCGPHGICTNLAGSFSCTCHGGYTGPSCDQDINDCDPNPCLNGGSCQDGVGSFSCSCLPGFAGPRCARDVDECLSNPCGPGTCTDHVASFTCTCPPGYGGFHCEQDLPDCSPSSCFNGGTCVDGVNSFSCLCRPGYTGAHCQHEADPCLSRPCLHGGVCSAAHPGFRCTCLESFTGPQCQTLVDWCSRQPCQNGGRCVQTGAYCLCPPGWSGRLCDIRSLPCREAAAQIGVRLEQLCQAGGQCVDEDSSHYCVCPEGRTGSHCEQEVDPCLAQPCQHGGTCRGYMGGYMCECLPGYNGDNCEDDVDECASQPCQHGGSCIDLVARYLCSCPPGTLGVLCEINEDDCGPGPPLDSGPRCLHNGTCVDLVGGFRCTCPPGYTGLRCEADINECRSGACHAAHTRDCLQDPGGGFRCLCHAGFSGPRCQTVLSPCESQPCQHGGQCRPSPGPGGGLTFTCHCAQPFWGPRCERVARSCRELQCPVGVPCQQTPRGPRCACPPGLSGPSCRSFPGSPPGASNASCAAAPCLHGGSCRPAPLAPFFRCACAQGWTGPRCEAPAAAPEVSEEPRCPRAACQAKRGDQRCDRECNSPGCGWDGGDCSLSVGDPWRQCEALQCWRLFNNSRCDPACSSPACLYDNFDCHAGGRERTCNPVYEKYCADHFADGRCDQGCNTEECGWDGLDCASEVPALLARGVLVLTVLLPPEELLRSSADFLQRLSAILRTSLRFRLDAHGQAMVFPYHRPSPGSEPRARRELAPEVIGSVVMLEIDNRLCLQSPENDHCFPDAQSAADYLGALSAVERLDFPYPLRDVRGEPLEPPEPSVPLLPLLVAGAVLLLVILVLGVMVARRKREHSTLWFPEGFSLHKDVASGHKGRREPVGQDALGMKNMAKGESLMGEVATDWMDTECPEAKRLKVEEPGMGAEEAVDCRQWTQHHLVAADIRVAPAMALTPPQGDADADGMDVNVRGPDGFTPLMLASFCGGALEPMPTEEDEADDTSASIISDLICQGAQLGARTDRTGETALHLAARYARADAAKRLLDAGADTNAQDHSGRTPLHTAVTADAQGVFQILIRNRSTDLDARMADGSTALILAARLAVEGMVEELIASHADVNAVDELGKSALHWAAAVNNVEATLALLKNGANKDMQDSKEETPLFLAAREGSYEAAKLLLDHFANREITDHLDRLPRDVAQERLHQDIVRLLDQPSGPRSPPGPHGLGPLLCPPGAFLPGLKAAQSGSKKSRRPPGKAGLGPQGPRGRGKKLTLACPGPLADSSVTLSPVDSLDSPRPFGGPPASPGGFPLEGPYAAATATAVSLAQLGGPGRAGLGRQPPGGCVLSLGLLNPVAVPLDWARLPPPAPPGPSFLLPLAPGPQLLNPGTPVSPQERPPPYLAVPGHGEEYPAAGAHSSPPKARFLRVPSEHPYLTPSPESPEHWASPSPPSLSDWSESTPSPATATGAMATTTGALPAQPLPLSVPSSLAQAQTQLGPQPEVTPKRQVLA
# [20] = small-molecule microarray binders of probe aEGFR, primary screen, biochemical, biotinylated probe, 635/667 nm fluorescence (AID 1097); settings: higher = more signal;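 further: probe is a biotinylated anti-EGFR antibody binding compounds printed on slides; score combines fluorescence near 667 nm and signal to noise of each spot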
Structure (SMILES),composite z-score [1],composite z-score [2],composite z-score [3],composite z-score [4],composite z-score [5],composite z-score [6],composite z-score [7],z-score [8],composite z-score [9],composite z-score [10],composite z-score [11],z-score [12],z-score [13],z-score [14],composite z-score [15],z-score [16],composite z-score [17],composite z-score [18],composite z-score [19],composite z-score [20]
COC(=O)[C@@]1(Cc2ccc(F)cc2)[C@H]2c3cc(C(=O)N(C)C)n(Cc4ccc(OC(F)(F)F)cc4)c3C[C@H]2CN1C(=O)c1ccccc1,-0.252,0.34,-0.12,0.369,0.708,0.109,0.429,0.306 (inactive),0.402,-0.305,-1.21,0.784 (inactive),1.13 (inactive),1 (inactive),0.841,-0.623 (inactive),-0.0623,0.149,-0.0482,0.114
[N-]=[N+]=Nc1ccccc1C[C@@]1(C(N)=O)N=C(c2ccc(OCCCO)cc2)O[C@@H]1c1ccccc1N=[N+]=[N-],0.613,0.338,-0.0751,0.684,1.45,0.467,1.26,0.0144 (inactive),0.493,0.0722,0.319,-0.974 (inactive),-1.01 (inactive),-0.933 (inactive),2.05,0.905 (inactive),0.281,-0.467,0.0955,0.639
C[C@@H]1NC(=O)[C@@H](Cc2ccccc2)NC(=O)[C@@]23C(=O)N[C@@H](Cc4ccccc4)C2[C@H](C)[C@@]2(C)O[C@H]2C3/C=C/C/C=C\CNC1=O (stereo not given in full),-0.285,1.13,-0.149,-0.211,-0.787,-0.235,0.305,-0.323 (inactive),-0.263,-0.249,-1.06,0.378 (inactive),0.573 (inactive),0.783 (inactive),2.84,-1.02 (inactive),-0.218,0.972,0.354,-0.168
Cc1ccc(S[C@]2(C(=O)NCCN3CCOCC3)CC(=O)N(Cc3ccccc3Cl)[C@@H]2c2ccc(CO)cc2I)cc1,0.75,1.78,0.0027,-0.142,-0.675,1.15,1.04,-2.03 (inactive),-0.387,0.302,0.443,-0.841 (inactive),-3.57 (inactive),0.665 (inactive),2.77,-0.373 (inactive),0.508,-0.064,-0.364,-0.455
COCCOC(=O)N1C(=O)[C@@]2(c3ccccc31)[C@H](c1ccc(O)cc1)N1[C@H](c3ccccc3)[C@H](c3ccccc3)OC(=O)[C@H]1[C@@H]2C(=O)N1CCN(c2ncccn2)CC1,-0.224,0.23,0.0019,0.644,0.618,0.647,1.07,-1.27 (inactive),-0.165,-0.0903,1.55,0.42 (inactive),1.17 (inactive),1.84 (inactive),2.78,1.05 (inactive),0.0669,1.13,0.855,0.0334
COc1ccccc1CN1C(=O)c2ccccc2[C@](Cc2ccccc2I)(C(=O)O)[C@@H]1c1ccc(CO)cc1,-0.689,0.387,0.0043,1.01,1.51,1.36,1.27,-1.49 (inactive),-0.262,0.305,1.51,0.443 (inactive),0.812 (inactive),-0.0193 (inactive),2.45,1.28 (inactive),-0.0031,0.653,1,0.554
CCCCN1CC=CC23O[C@@H]4/C=C\CCCOC(=O)C4[C@H]2C(=O)N(CCO)[C@@H]3C1=O (stereo not given in full),0.33,-1.37,-0.19,-0.615,-0.913,0.441,1.61,-0.0657 (inactive),-1,-0.271,-0.328,0.812 (inactive),-0.0784 (inactive),-0.0859 (inactive),3.01,2.12 (inactive),-0.212,-1.03,-0.968,-0.385
COc1ccc([Si](C)(C)[C@@H]2[C@@H](CC(=O)N3CCC[C@H]3CO)O[C@]3(C(=O)N(Cc4cccc(N5C(=O)COc6ccccc65)c4)c4ccccc43)[C@H]2C)cc1,-0.222,0.203,-0.112,0.428,-0.173,1.35,1.12,-0.234 (inactive),0.824,0.103,1.57,-2.24 (inactive),-0.185 (inactive),-0.278 (inactive),1.77,0.222 (inactive),-0.0198,0.942,0.757,-0.165
O=C1O[C@H](c2ccccc2)[C@H](c2ccccc2)N2[C@H]1[C@@H](C(=O)O)[C@]1(C(=O)Nc3ccc(C#CCCO)cc31)[C@H]2c1ccccc1OCCO,-0.324,0.627,-0.0962,0.21,-0.0765,0.944,1.23,0.37 (inactive),-0.0238,-0.0994,1.09,0.642 (inactive),-0.495 (inactive),0.224 (inactive),2.97,0.18 (inactive),-0.13,0.55,0.116,-0.204
CCCNC(=O)[C@@H]1c2ccccc2C(=O)N(Cc2ccc(OC(F)(F)F)cc2)[C@H]1c1ccc(CO)cc1,0.193,-0.392,0.0295,0.0505,0.634,0.33,1.24,-1.88 (inactive),0.0347,-0.0237,0.428,0.645 (inactive),0.0302 (inactive),-0.174 (inactive),2.12,0.937 (inactive),0.0286,-0.0211,0.0529,-0.0316

# Reference: PubChem BioAssay
